A word on the inhibition: it is the drop in the measured response relative to a control, in per cent.

A short description of test [1]: rapamycin-like changes in RPL19A-GFP expression – cell-based, S. cerevisiae, multiplex flow cytometry, primary screen (AID 1862).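 Also: lower values mimic rapamycin by blocking the RPL19A rise seen in DMSO cells.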 Conditions: S. cerevisiae RPL19A-GFP strain, flow cytometry fluorescence, 3 h; at 10 µM; stronger effect = lower value. A general note: A flow cytometer gives signals particle by particle.
A short description of test [2]: TOR pathway GLN3 branch reporter MEP2-GFP changes – S. cerevisiae, multiplex flow cytometry, primary screen (AID 1867;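 active = GFP response, as percent of the DMSO control, above the screen-wide mean plus 3 SD, about 139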;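 also: median GFP channel fluorescence of barcode-gated MEP2-GFP cells measured by flow cytometry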). Conditions: S. cerevisiae MEP2-GFP strain, 3 h, at 10 µM, stronger effect = higher value, 100% means same as DMSO wells.
The nature of test [3]: TOR pathway RTG branch CIT2 reporter changes – S. cerevisiae, GFP fusion, multiplex flow cytometry, primary screen (AID 1870;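 active = percent response above a set limit, the screen-wide mean plus 3 SD, cut at about 130% in these data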;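 also: barcoded CIT2-GFP strain pooled with four other GFP strains with rapamycin as positive control; median GFP fluorescence per well over plate mean of DMSO wells so 100% = DMSO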). Conditions: S. cerevisiae CIT2-GFP expression, 3 h, at 10 µM, stronger effect = higher value.
Test [4] in a line: TOR pathway LAP4-GFP level changes – S. cerevisiae, multiplex flow cytometry, primary screen (AID 1873;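 active = GFP signal, as percent of the solvent control, above the screen mean plus 3 SD, about 149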). Conditions: S. cerevisiae LAP4-GFP expression, 3 h, at 10 µM, stronger effect = higher value.
The nature of test [5]: yeast AGP1-GFP level changes, GLN3 branch – cell-based, multiplex flow cytometry, S. cerevisiae, primary screen (AID 1887;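 active = GFP signal above the screen-wide mean plus 3 SD, that is over about 124.5% of the solvent control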;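 also: AGP1-GFP fusion strain of S. cerevisiae within a five-strain barcoded multiplex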). Conditions: 3 h, at 10 µM, stronger effect = higher value.
Test [6] in a line: reduced mouse 2C T cell binding to pMHC/ICAM-1 vesicles – MLPCN validation set, flow cytometry, LFA-1/ICAM-1 modulator project, pilot screen (AID 2523;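 active = response below a set limit, under 55% cells CD8-positive and vesicle-bound, and CD8 cells' 90th-percentile brightness under 279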;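 as to vesicle binding response: mean PE anti-B7-1 fluorescence of CD8+ cells relative to row control; 100% = QL9-loaded vesicles with DMSO vehicle in the same plate row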). Conditions: 2C mouse CD8+ T cells, at 7 µM, stronger effect = lower value; double positive events: measured here: CD8+/vesicle+ event percentage.
Test [7] has as its target Integrin beta-1 (Homo sapiens) + Integrin alpha-4 (Homo sapiens) (UniProt P13612+P05556). The experiment in a line: alpha4beta1 integrin LIBS antibody binding reduction – U937 cells, HUTS-21 mAb, flow cytometry, validation set, VLA-4 allosteric modulator project, pilot screen (AID 2674;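 active = inhibition above 50%, about 3 SD of the validation set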;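 also: antibody binding induced by the VLA-4 ligand LDV present at three times its Kd; 0% = LDV ligand with antibody and no compound and 100% = antibody without LDV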). Conditions: HUTS-21 LIBS mAb binding, at 6.7 µM, stronger effect = higher value, binding induced by LDV ligand.

Test [8] addresses Beta-adrenergic receptor kinase 1 (Homo sapiens) (UniProt P25098). The experiment in a line: GRK2 binders displacing RNA aptamer, biochemical, validation, human GRK2, bead flow cytometry (AID 488806;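 active = aptamer binding inhibition above 30%, about 3 SD of noise from non-fluorescent compounds; inactive = inhibition at or below 30%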). Conditions: bead-bound GRK2, FAM-aptamer displacement, at 10 µM, stronger effect = higher value.
The target of test [9] is Beta-2 adrenergic receptor (Homo sapiens) (UniProt P07550). Nature of the test: agonist-induced loss of surface beta2AR – cell-based, FAP fluorogen, flow cytometry, validation set, pilot screen (AID 504459;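 active = percent response above 42, roughly 3 SD of non-fluorescent test compounds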;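 also: agonist-driven loss of surface beta2AR via internalization measured by FAP dye flow cytometry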). Conditions: Am2.2-beta2AR cells, at 10 µM, stronger effect = higher value.
The target in test [10] is AP-2 complex subunit beta (Homo sapiens) (UniProt P63010). The experiment in a line: beta-arrestin/AP2 interaction blockers – biochemical, validation set, GST-AP2 beads, flow cytometry, pilot screen (AID 504541;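 active = inhibition above 54%, about 3 SD of non-fluorescent compounds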;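 also: AP2 carries R879A mutation and is captured from E. coli lysate; bead-bound FITC arrestin peptide fluorescence measuring arrestin peptide binding to AP2; 0% = DMSO wells and 100% = excess unlabeled arrestin peptide control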). Conditions: FITC arrestin peptide, at 10 µM, stronger effect = higher value, AP2 beta2 appendage fragment, R879A mutant.
Test [11] is described as follows: cytosolic pH regulators acting via V-ATPase – S. cerevisiae, pHLuorin, HTS validation (AID 504600; in the data active = response above about 15%;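 also: plate controls were DMSO for no effect and reference compound for full effect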). Conditions: V-ATPase proton transport, at 10 µM, stronger effect = higher value.
Test [12] concerns anti-desmoglein-3 scFv antibody binding to human DSG3. The experiment in a line: blockers of pathogenic pemphigus antibody–desmoglein-3 binding – biochemical, validation compound set, bead-based, flow cytometry, pilot screen (AID 588368;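 active = binding below the plate cutoff, the plate median minus 3 SD, with a reading above zero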;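 also: signal is the median channel fluorescence of bead-bound GFP antibody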). Conditions: Protein G beads, DSG3-Fc, scFv-GFP binding, at 10 µM, stronger effect = lower value.
A short description of test [13]: Nile Red efflux blockade in pump-expressing yeast – validation compound set, multiplex, phenotypic, pilot screen (AID 588506;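 active = efflux inhibition above 0.42, the validation set average plus 4 SD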;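 also: Nile Red retained in cells so higher fluorescence means more efflux inhibition; 0 = negative control wells and 1 = enniatin B 25 µM full block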). Conditions: S. cerevisiae pump-expressing triplex, Nile Red efflux flow cytometry; at 10 µM; stronger effect = higher value; the pumps come from Candida albicans.
The target in test [14] is ATP-binding cassette sub-family B member 6 (Homo sapiens) (UniProt Q9NP58). The experiment in a line: blockers of ABCB6-driven porphyrin uptake – K562-ABCB6 cells, flow cytometry, validation set, pilot screen (AID 588550;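 active = inhibition above the screen-wide mean plus 3 SD, about 51%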;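 also: 0% = DMSO wells and 100% = benzethonium chloride 70 µM positive control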). Conditions: K562-ABCB6 porphyrin accumulation, 1 h, at 10 µM, stronger effect = higher value.
Test [15] in a line: AML differentiation inducers, ER-HoxA9 marrow cells – cell-based, GFP/MAC1 double positive, flow cytometry, validation set, primary screen (AID 588685;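 active = differentiation response of at least 50%, scaled between solvent and reference control, from cells with both markers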;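 also: compound exposure lasts four days before antibody staining and flow analysis; 0% = DMSO wells and 100% = 5 µM fulvestrant positive control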). Conditions: stronger effect = higher value, normalized: vehicle 0, fulvestrant 100.
A short description of test [16]: hit retest on RPL19A-GFP reporter strain – cell-based, S. cerevisiae, flow cytometry, cherry picks, mother/daughter gates, confirmation (AID 2270;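 active = GFP response below 50% of the DMSO control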). Conditions: 3 h, at 10 µM, stronger effect = lower value, 100 = same GFP as DMSO wells.
A short description of test [17]: yeast TOR pathway reporter LAP4-GFP change – cell-based, cherry picks, flow cytometry, mother/daughter gates, confirmation (AID 2271;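 active = GFP response above 150% of the DMSO control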;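 also: ratio of sample to DMSO plate mean so 100% equals DMSO level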). Conditions: S. cerevisiae LAP4-GFP strain, 3 h, at 10 µM, stronger effect = higher value, 100 means same as DMSO control.
Test [18] is described as follows: TOR pathway reporter MEP2-GFP, retest of hits – S. cerevisiae, flow cytometry GFP, cherry picks, confirmation (AID 2272;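 active = GFP response above 150% of the DMSO control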;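 also: ratio of well signal to plate DMSO mean so 100% equals DMSO level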). Conditions: S. cerevisiae MEP2-GFP strain, 3 h, at 10 µM, stronger effect = higher value.
Test [19] can be described thus: TOR pathway CIT2 reporter hit retest – S. cerevisiae, GFP fusion, cherry picks, mother/daughter gates, confirmation (AID 2274;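 active = GFP response above 150% of the DMSO level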). Conditions: S. cerevisiae CIT2-GFP strain, flow cytometry, 3 h, at 10 µM, stronger effect = higher value.
The nature of test [20]: calorie-restriction mimetic ROS inhibitors, yeast – validation compound set, pilot screen (AID 2706;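 active = superoxide response below 65% of plate, a cut near 3 SD across the whole screen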;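 also: yeast exposed to compound for one week at 30 degrees C before staining; 100% = mean of all compound wells on the same plate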). Conditions: S. cerevisiae aging, superoxide DHE fluorescence; at 10 µM, stronger effect = lower value.
Where [21] appears, read: measured here: daughter cell gate.
The mark [22] stands for this setting: measured here: mother cell gate.

Molecules are shown by their SMILES. Results filed as inconclusive are left out. Calls of active or inactive are those of the source. Rule as the data show it, unless noted: active = percent of DMSO control GFP below about 86%; inactive = the rest, inconclusive results apart.

Chain of Integrin beta-1 (Homo sapiens) + Integrin alpha-4 (Homo sapiens) (P05556 whole entry, looked up): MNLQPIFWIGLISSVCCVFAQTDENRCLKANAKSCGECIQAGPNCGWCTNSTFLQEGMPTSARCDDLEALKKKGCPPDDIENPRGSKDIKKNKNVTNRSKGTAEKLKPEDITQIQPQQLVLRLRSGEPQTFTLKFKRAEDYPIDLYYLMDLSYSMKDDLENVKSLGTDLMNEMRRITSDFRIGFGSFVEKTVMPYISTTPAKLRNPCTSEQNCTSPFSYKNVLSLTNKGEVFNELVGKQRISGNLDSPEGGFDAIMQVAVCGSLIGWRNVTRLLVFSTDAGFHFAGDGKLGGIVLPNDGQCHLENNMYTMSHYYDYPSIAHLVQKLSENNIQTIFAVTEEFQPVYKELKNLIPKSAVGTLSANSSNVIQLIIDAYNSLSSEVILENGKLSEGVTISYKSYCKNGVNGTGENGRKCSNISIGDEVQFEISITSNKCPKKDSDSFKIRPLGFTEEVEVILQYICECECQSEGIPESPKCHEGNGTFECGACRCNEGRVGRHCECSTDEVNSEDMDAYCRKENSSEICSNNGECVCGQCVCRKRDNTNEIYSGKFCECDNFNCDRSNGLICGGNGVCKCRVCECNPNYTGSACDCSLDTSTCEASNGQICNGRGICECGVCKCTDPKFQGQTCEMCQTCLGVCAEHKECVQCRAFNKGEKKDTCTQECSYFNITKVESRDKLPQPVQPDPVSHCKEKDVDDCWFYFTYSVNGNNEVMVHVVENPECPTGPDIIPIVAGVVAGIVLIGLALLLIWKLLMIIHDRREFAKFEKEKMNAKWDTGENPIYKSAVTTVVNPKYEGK
Chain of Integrin beta-1 (Homo sapiens) + Integrin alpha-4 (Homo sapiens) (P13612 whole entry, looked up): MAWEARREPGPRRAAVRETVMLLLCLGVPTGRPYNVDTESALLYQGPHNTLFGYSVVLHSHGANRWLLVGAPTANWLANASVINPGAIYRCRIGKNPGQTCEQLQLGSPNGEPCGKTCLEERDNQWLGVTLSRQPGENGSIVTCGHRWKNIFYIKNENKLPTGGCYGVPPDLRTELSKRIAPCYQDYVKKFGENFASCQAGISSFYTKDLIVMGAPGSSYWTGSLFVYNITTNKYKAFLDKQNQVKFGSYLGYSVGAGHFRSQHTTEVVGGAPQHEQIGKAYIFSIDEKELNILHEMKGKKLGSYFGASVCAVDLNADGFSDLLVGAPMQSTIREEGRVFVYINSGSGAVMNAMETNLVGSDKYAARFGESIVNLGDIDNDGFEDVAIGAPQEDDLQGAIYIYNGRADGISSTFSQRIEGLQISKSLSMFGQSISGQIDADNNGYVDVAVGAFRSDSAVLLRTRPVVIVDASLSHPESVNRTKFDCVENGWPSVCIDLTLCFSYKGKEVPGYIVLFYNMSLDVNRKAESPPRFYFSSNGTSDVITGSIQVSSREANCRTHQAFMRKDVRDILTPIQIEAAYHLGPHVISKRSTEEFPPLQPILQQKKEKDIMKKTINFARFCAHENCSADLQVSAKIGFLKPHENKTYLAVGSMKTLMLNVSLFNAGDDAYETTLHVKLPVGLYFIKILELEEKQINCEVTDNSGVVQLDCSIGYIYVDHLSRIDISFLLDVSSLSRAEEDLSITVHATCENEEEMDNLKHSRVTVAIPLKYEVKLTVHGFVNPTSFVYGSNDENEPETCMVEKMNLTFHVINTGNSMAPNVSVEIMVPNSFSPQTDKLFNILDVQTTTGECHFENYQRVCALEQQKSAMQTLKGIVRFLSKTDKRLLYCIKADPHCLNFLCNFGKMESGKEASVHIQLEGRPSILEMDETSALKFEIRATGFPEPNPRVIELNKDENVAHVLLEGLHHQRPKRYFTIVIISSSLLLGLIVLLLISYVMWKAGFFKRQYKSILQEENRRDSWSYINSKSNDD
Chain of Beta-2 adrenergic receptor (Homo sapiens) (P07550 whole entry, looked up): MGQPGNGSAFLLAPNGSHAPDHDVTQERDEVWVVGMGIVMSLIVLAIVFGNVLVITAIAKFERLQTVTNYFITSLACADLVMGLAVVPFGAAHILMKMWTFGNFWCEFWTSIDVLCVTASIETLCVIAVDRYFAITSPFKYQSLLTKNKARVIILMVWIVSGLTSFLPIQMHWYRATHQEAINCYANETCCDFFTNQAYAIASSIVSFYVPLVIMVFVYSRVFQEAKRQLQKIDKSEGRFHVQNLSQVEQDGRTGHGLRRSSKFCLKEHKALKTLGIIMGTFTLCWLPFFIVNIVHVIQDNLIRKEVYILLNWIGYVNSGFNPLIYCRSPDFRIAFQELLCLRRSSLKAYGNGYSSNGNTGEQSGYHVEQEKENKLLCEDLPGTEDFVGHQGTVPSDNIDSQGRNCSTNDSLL
Chain of ATP-binding cassette sub-family B member 6 (Homo sapiens) (Q9NP58 whole entry, looked up): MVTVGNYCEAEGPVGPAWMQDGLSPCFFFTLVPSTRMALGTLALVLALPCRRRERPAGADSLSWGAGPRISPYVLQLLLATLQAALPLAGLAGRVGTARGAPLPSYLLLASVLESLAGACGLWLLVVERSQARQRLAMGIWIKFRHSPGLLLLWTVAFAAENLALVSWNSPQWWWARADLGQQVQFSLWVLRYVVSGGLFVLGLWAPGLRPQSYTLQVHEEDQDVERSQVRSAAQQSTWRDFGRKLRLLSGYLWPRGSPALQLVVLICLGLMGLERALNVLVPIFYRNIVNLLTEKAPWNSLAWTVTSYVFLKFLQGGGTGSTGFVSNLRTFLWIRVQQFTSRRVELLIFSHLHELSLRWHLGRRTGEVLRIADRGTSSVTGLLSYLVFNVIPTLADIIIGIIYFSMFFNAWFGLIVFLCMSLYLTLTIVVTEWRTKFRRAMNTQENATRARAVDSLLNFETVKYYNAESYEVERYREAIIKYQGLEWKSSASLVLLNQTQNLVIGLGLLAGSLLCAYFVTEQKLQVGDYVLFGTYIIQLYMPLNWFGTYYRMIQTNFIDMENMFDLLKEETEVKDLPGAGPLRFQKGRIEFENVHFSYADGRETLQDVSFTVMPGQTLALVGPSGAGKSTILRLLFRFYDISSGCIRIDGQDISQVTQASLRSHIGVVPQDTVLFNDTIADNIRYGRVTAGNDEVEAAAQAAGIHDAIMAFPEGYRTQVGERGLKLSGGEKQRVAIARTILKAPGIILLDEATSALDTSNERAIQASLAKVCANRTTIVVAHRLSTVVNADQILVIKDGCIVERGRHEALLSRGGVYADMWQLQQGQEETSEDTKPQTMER
Chain of AP-2 complex subunit beta (Homo sapiens) (P63010 whole entry, looked up, the tested form may be a part, one chain of several): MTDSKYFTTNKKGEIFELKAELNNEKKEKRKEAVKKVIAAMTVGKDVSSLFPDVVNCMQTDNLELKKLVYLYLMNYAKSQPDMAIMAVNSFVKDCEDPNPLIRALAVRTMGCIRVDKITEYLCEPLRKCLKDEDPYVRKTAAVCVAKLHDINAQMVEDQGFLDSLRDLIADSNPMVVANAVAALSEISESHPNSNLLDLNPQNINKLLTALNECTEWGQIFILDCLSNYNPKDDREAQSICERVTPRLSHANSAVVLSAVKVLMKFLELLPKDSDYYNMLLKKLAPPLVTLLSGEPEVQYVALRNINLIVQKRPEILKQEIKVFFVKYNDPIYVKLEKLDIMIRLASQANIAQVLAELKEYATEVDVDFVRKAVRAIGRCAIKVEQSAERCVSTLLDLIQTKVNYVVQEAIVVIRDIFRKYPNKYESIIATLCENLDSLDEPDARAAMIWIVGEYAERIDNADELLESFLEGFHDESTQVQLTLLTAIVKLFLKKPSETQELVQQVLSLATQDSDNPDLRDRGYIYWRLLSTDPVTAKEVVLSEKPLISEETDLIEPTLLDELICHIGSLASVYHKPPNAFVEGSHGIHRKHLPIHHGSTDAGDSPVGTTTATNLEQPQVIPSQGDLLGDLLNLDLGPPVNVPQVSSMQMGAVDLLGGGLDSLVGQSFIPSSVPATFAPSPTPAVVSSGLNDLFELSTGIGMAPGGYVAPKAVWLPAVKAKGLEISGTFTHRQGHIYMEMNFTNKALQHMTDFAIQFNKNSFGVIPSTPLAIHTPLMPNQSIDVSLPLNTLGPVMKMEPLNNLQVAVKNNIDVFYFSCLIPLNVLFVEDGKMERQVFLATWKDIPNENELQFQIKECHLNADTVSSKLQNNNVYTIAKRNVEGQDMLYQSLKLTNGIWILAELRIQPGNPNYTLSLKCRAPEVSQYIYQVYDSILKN
Chain of Beta-adrenergic receptor kinase 1 (Homo sapiens) (P25098 whole entry, looked up): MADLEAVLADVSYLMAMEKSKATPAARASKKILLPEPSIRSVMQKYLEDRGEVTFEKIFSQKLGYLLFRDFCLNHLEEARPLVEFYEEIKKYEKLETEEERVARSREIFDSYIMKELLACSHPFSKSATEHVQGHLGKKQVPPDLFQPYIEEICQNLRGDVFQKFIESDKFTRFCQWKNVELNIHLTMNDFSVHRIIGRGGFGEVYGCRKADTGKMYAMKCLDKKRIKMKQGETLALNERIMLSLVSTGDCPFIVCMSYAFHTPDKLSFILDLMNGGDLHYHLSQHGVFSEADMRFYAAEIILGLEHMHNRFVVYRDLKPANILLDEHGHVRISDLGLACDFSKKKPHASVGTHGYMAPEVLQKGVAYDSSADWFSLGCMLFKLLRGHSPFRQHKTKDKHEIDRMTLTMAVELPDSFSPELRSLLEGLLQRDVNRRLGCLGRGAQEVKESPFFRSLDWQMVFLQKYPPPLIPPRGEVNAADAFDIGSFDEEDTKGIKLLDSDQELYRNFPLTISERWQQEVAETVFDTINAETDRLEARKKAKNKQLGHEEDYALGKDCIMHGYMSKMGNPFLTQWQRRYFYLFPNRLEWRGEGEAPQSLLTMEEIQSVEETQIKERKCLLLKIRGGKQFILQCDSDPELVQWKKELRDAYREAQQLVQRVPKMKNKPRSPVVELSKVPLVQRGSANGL

As for `CCOC(=O)Cc1c(C)nc(N)[nH]c1=O`, the percent of DMSO control GFP in test [1] is 101% (inactive). In addition, the GFP response vs DMSO in [2] is 95.1% (inactive); in [4], 91.4% (inactive). For the same compound, the percent response of DMSO control in test [3] is 102% (inactive). The GFP response, % of DMSO in [5] was 94.3% (inactive). The same compound had a double positive events in test [6] of 64.8%. For the same compound, the vesicle binding response in [6] was 276% (inactive). Moreover, the inhibition in test [7] is -1.49% (inactive); in test [10], -8.2% (inactive); in test [14], 15% (inactive). Further, the aptamer binding inhibition in [8] was 3% (inactive). Further, the response is -4.96% (inactive) in test [9] and -0.76% (inactive) in [11]. In addition, in test [12], the binding (% of control) was 107% (inactive). The efflux inhibition (fraction of control) in test [13] is 0.52 (active). Also, in test [15], the differentiation response was 22.7% (inactive).

For the compound `Nc1nc2c(ncn2COCCO)c(=O)[nH]1`, in [1], the percent of DMSO control GFP was 78.1% (active). For the same compound, the GFP response vs DMSO is 123% (inactive) in test [2]; 74.8% (inactive) in test [4]; 100% (inactive) in [16]; 101% in test [16] (setting [21]); 100% in test [16] (setting [22]); 99.5% (inactive) in test [18]. Besides, the percent response of DMSO control in [3] is 103% (inactive). Further, the figures for the GFP response relative to DMSO in [17], in test [17] (measured here: daughter cell gate response) and in test [17] (measured here: mother cell gate response) were 101% (inactive), 97.9% and 100%, respectively. Besides, the GFP response, % of DMSO in test [19] is 101% (inactive); in test [19] (setting [21]), 104%; in [19] (setting [22]), 100%. Besides, in test [6], the double positive events was determined as 63.1%. Further, in [6], the vesicle binding response was 154% (inactive). Also, the inhibition was 16.2% (inactive) in test [7], -5.88% (inactive) in test [10] and 0% (inactive) in test [14]. For the same compound, in [20], the superoxide response (% of plate) is 83.2% (inactive). Besides, the aptamer binding inhibition in [8] was 6% (inactive). Further, the response in [9] was -6.98% (inactive); in test [11], 0.6% (inactive). Further, the binding (% of control) in [12] was 107% (inactive). Also, the efflux inhibition (fraction of control) in test [13] is -0.09 (inactive). The differentiation response in [15] is -4.91% (inactive).

For the compound `CCCNC(=O)NS(=O)(=O)c1ccc(Cl)cc1`, the percent of DMSO control GFP in test [1] was 98.2% (inactive). The GFP response vs DMSO was 104% (inactive) in test [2] and 101% (inactive) in test [4]. In addition, in [3], the percent response of DMSO control was 97.1% (inactive). For the same compound, the GFP response, % of DMSO in test [5] was 103% (inactive). Also, the double positive events in [6] came to 48%. Further, the inhibition in [7] is 1.12% (inactive); in [10], 11.1% (inactive); in test [14], 2% (inactive). Moreover, in [20], the superoxide response (% of plate) was 99.1% (inactive). For the same compound, in test [8], the aptamer binding inhibition is 2% (inactive). Moreover, the response in test [9] is -4.85% (inactive); in test [11], -3.28% (inactive). In addition, the binding (% of control) in test [12] was 102% (inactive). For the same compound, the efflux inhibition (fraction of control) in test [13] is -0.02 (inactive). Further, in test [15], the differentiation response is 8.02% (inactive).

In the case of `CCN1CCN(C(=O)N[C@@H](C(=O)N[C@@H]2C(=O)N3[C@@H]2SC(C)(C)[C@@H]3C(=O)O)c2ccccc2)C(=O)C1=O`, the percent of DMSO control GFP in test [1] is 94.4% (inactive). In addition, the figures for the GFP response vs DMSO in [2] and in [4] were 122% (inactive) and 74.3% (inactive), respectively. The percent response of DMSO control in test [3] is 103% (inactive). Further, the double positive events in test [6] was 69.1%. In addition, the vesicle binding response in test [6] is 138% (inactive). Further, the inhibition is -5.18% (inactive) in test [7], 3.29% (inactive) in [10] and 7% (inactive) in test [14]. Moreover, in [20], the superoxide response (% of plate) was 109% (inactive). The aptamer binding inhibition in test [8] was 2% (inactive). The response in [9] was -5.92% (inactive); in test [11], 1.38% (inactive). For the same compound, the binding (% of control) in test [12] is 103% (inactive). In addition, the efflux inhibition (fraction of control) in test [13] was 0.16 (inactive). Besides, the differentiation response in [15] was 3.28% (inactive).

Regarding `COc1cccc(N2CC(O)=C(c3nc4ccccc4c(=O)[nH]3)C2=N)c1`, in [1], the percent of DMSO control GFP is 97.9% (inactive). Further, the GFP response vs DMSO was 130% (inactive) in test [2] and 75.9% (inactive) in [4]. The percent response of DMSO control in test [3] was 116% (inactive). Moreover, the double positive events in test [6] was determined as 58.4%. In addition, the vesicle binding response in test [6] is 140% (inactive). Further, the values for the inhibition in [7], in test [10] and in test [14] were 11.3% (inactive), 2.43% (inactive) and 14% (inactive), respectively. For the same compound, the superoxide response (% of plate) in test [20] is 106% (inactive). Also, in test [8], the aptamer binding inhibition was 5% (inactive). The response is 20.8% (inactive) in [9] and 8.28% (inactive) in test [11]. In addition, the binding (% of control) in test [12] was 103% (inactive). In addition, the efflux inhibition (fraction of control) in [13] was -0.2 (inactive). Besides, the differentiation response in [15] was 2.46% (inactive).

These data come from PubChem BioAssay.
